Experimental findings from PubChem BioAssay are described below.

The nature of assay [1]: polyglutamine-triggered caspase-3 activation inhibitors, cell-based (AID 1583). Particulars: polyglutamine-induced caspase-3 activation, cell assay; stronger effect = higher value;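 tested at 10 µM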.
The nature of assay [2]: suppressors of polyQ aggregation in yeast, 75Q-TubU reporter (AID 1593). Particulars: Yeast 75Q polyglutamine aggregation reporter.
Assay [3] can be described thus: rescue of polyQ-huntingtin neuronal dysfunction in worms, whole organism, C. elegans mechanosensory neurons, N-terminal huntingtin (AID 1599). The following applies: touch response, stronger effect = higher value.
Assay [4] can be described thus: inhibitors of mitochondrial cytochrome c release, biochemical, purified mitochondria (AID 1603).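 Note: mouse liver mitochondria challenged with calcium chloride; signal normalized to the plate average as 100%.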 The following applies: stronger effect = lower value.
Assay [5] is described as follows: inhibitors of polyQ protein aggregation (AID 1604). The following applies: polyglutamine-induced protein aggregation inhibition assay; stronger effect = higher value; tested at 2.5 µM.
Assay [6] can be described thus: enhancers of glutamate uptake in motor neurons, MN-1 cell line (AID 1612).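 Note: tested at 1 µM final; 0% = mean of DMSO vehicle wells on each plate; positive means more glutamate uptake than control and negative means less.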 Particulars: MN-1 motor neuron cells, stronger effect = higher value.
Assay [7] can be described thus: reducers of polyQ inclusions in PC12 cells, cell-based, NGF-treated PC12, GFPQ80 (AID 1614).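 Note: lower means fewer inclusions and 0 means no inclusions at all.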 The following applies: PC12 NGF-treated GFP-polyQ80 inclusion reduction.
Assay [8] is described as follows: suppressors of polyglutamine aggregation in yeast, 75Q-TubH (AID 1616). Particulars: S. cerevisiae 75Q-TubH polyglutamine aggregation suppression; stronger effect = higher value.
Assay [9] can be described thus: liver-stage malaria parasite growth inhibition, primary screen, cell-based, HepG2, luciferase luminescence, HepG2 viability (AID 624349).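 Note: 100% = mean of DMSO negative control wells on the same plate.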 Particulars: P. berghei liver stage in HepG2, luciferase luminescence, concentration not given here; parasite load remaining: stronger effect = lower value; viability: measured here: HepG2 viability without parasites.
Assay [10] is described as follows: differential killing of epithelial or mesenchymal cells, primary screen, imaging, PC-3E GFP, TEM4-18 mCherry, co-culture (AID 1345086;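 active = compounds killing one labelled cell type while sparing the other, by normalised counts and ratio limits, not self-fluorescent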;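 for all read-outs here: cells exposed to compound for 72 h before imaging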;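 for red/green cell ratio (normalised): normalised mesenchymal count divided by normalised epithelial count so high means epithelial killing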). The following applies: imaging cell counts, at 1 µM; for red/green cell ratio (normalised): actives lie on both sides, counts scaled to control wells, 1 = unselective.
Assay [11] in a line: sensitizers of A549 cells to miR-34 induction, primary screen, imaging, A549 dox-inducible miR-34, nuclei and caspase counts (AID 1347080;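 active = compounds whose cell count with miR-34 switched on is under 0.7 times the count with it off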). The following applies: A549 miR-34 inducible, Hoechst nuclei count, 48 h.
Assay [12] has as its system Hepatitis C virus NS3 helicase. In words: HCV NS3 helicase inhibitors, primary screen, biochemical, fluorescence polarization, LOPAC1280 library (AID 687035; in the data active = inhibition above about 37%). The following applies: Purified HCV NS3 helicase, Cy5-dT15 ssDNA binding fluorescence polarization; stronger effect = higher value; concentration not given here.
A short description of assay [13]: Cy5 fluorescence quenching or enhancement artefacts, artefact control for HCV NS3 helicase inhibitor project, biochemical, LOPAC1280 (AID 687037; call rule not given here). The following applies: Cy5-DNA-NS3h complex fluorescence interference counterscreen. A general note: A counterscreen serves to expose hits that act by an unwanted route or on another target.
Where [14] appears, read: measured here: epithelial PC-3E GFP cell survival.
[15] abbreviates: measured here: mesenchymal TEM4-18 mCherry cell survival.
The mark [16] stands for this setting: stronger effect = lower value, cell number ratio, induced over uninduced.
Where [17] appears, read: measured here: relative caspase fold change +Dox/-Dox.
[18] abbreviates: measured here: total cells with miR-34 induction, stronger effect = lower value.
The mark [19] stands for this setting: measured here: total cells without miR-34 induction.

Values joined by “and” are separate entries in the source; they are usually repeats but may differ in a detail not shown here. Equal entries are not always repeated. For some assays here: Results with a measured potency or affinity are listed apart. Active and inactive are the calls of the source. Cut-off read from the data, not from the text of the source, unless noted: active = parasite load remaining mostly below about 12% (no sharp cut-off); inactive = mostly above about 10%.

In general, inhibition refers to the change of the read-out against control, counted positive when it falls. As usually defined, the viability is a read-out of living cells in per cent, often relative to untreated cells. As to `C[C@H]1O[C@@H](O[C@H]2[C@@H](O)C[C@H](O[C@H]3[C@@H](O)C[C@H](O[C@H]4CC[C@]5(C)C6C[C@@H](O)[C@]7(C)[C@@H](C8=CC(=O)OC8)CC[C@]7(O)C6CC[C@@H]5C4)O[C@@H]3C)O[C@@H]2C)C[C@H](O)[C@@H]1O` (stereo partly specified), the inhibition in assay [1] came out at 80%. This compound registered a score in assay [2] of 1.17. Besides, the rescue above control in assay [3] stood at 0. In addition, the cytochrome c release ratio in assay [4] was found to be 0.9. In assay [5], this compound yielded an inhibition of aggregation of 88.9%. The glutamate uptake change in assay [6] is -3.95%. Besides, the inclusion score in [7] turned out to be 1.5. In addition, the aggregation suppression score in assay [8] was 1.34. Also, the parasite load remaining in assay [9] is 1.4% (inactive) and 1.3% (inactive). The viability in assay [9] was 36.1% and 54.9%. The red/green cell ratio (normalised) in assay [10] is 0.68 (inactive). The figures for the normalised cell number in [10] (setting [14]) and in assay [10] (setting [15]) were 1.14 and 0.77, respectively. Besides, the figures for the fold change in [11] (setting [16]) and in assay [11] (setting [17]) were 0.434 (active) and 2.23, respectively. Besides, the results for the cell count in assay [11] (setting [18]) and in assay [11] (setting [19]) were 193 and 445, respectively.

As for `CO/N=C(/C(=O)NC1C(=O)N2C(C(=O)O)=C(COC(N)=O)CSC12)c1ccco1` (stereo unspecified), in [1], the inhibition came to 8.13%. Moreover, the score in assay [2] was found to be 1.48. Besides, the rescue above control in assay [3] was -9.55. In assay [4], the cytochrome c release ratio was found to be 1.1. The compound also returned an inhibition of aggregation in assay [5] of 28.8%. In addition, the glutamate uptake change in assay [6] is 14.5%. Further, the inclusion score in assay [7] was 2. Besides, the aggregation suppression score in [8] is 1.29. The parasite load remaining in assay [9] was 180% (inactive) and 36.7% (inactive). In addition, the viability in [9] was 72.5% and 86.1%. Moreover, the red/green cell ratio (normalised) in assay [10] is 0.94 (inactive). For the same compound, the normalised cell number was found to be 1.04 in [10] (setting [14]) and 0.97 in [10] (setting [15]). Moreover, the fold change was 0.899 (inactive) in assay [11] (setting [16]) and 3.3 in assay [11] (setting [17]). The cell count worked out at 11600 in [11] (setting [18]) and 12900 in assay [11] (setting [19]).

On to `NC(N)=N/N=C\c1c(Cl)cccc1Cl`, for which the results for the inhibition in [1] and in assay [12] were -8.15% and 0% (inactive), respectively. Moreover, the score in [2] came to 1.22. Moreover, in [3], the rescue above control was -12.2. Besides, the cytochrome c release ratio in [4] is 1.41. Further, in assay [5], the inhibition of aggregation came to 61%. Besides, in assay [6], the glutamate uptake change stood at 33.9%. In addition, the inclusion score in assay [7] amounted to 2. The aggregation suppression score in assay [8] amounted to 0.91. Also, in assay [9], the parasite load remaining was 56% (inactive) and 40.7% (inactive). Moreover, the viability in assay [9] was 69.3% and 86.4%. Besides, the fluorescence ratio (interference) in [13] was 1 (inactive). For the same compound, the red/green cell ratio (normalised) in assay [10] was 1.13 (inactive). The normalised cell number in [10] (setting [14]) was determined as 1.05; in [10] (setting [15]), 1.18. Besides, the fold change in assay [11] (setting [16]) was 0.816 (inactive); in assay [11] (setting [17]), 0.826. Also, the values for the cell count in [11] (setting [18]) and in [11] (setting [19]) were 8780 and 10800, respectively.

As to `Nc1ncnc2c1ncn2C1O[C@H](COP(=O)(O)O)[C@@H](O)[C@H]1O` (stereo partly specified), the inhibition in assay [1] amounted to 5.37%. The compound also returned a score in assay [2] of 1.5. Also, the rescue above control in assay [3] is 1.04. The cytochrome c release ratio in assay [4] came out at 0.86. Also, the inhibition of aggregation in assay [5] stood at 92.6%. Also, the glutamate uptake change in assay [6] is -13.1%. The compound also registered an inclusion score in assay [7] of 2. Further, the aggregation suppression score in assay [8] stood at 1.2. Further, in [9], the parasite load remaining is 124% (inactive) and 48.3% (inactive). The viability in [9] is 75.9% and 108%. Further, the red/green cell ratio (normalised) in assay [10] is 0.96 (inactive). Moreover, the normalised cell number in assay [10] (setting [14]) was found to be 1.18; in [10] (setting [15]) it was 1.13. The figures for the fold change in assay [11] (setting [16]) and in [11] (setting [17]) were 0.861 (inactive) and 1.84, respectively. Moreover, the cell count was 11700 in assay [11] (setting [18]) and 13600 in assay [11] (setting [19]).

On to `Nc1ccn(C2O[C@H](CO)[C@@H](O)[C@@H]2O)c(=O)n1` (stereo partly specified), for which the inhibition in [1] was determined as 26%. Moreover, in assay [2], the score was 1.28. In assay [3], the rescue above control was 1.26. In addition, the cytochrome c release ratio in [4] worked out at 1.03. For the same compound, the inhibition of aggregation in assay [5] worked out at 77.5%. In assay [6], the glutamate uptake change was -13.5%. Moreover, the aggregation suppression score in assay [8] turned out to be 1.27. The parasite load remaining in assay [9] was 129% (inactive) and 95.7% (inactive). In addition, the viability in [9] was 74% and 95.8%. The red/green cell ratio (normalised) in assay [10] was 1.61 (inactive). The normalised cell number is 0.27 in [10] (setting [14]) and 0.43 in assay [10] (setting [15]). Moreover, the fold change in assay [11] (setting [16]) is 0.952 (inactive); in assay [11] (setting [17]) it was 1.13. The cell count amounted to 1930 in assay [11] (setting [18]) and 2030 in assay [11] (setting [19]).
